# Rows were chosen to be rich in hits. Some 5.4% of all compounds tested hit in one or more screens of this group.
# MARV entry inh: inhibitors of Marburg virus binding or cell entry; Marburg virus pseudotyped entry inhibition, cell reporter; Potency, µM (titrated, usually from 37.8 µM), inactives show at the top dose activity change, negative = inhibition, usual class: inhibitors; hit rate 1.8% among 300,000; AID 540276; calls by dose curve; tested in HEK293 cells
# Sm TGR block: blocks Schistosoma mansoni thioredoxin glutathione reductase. purified TGR, DTNB reduction, TNB absorbance 405 nm. hit rate 3% among 360,000. Potency, µM (top dose mostly 114 µM), for inactives: top-dose activity change, negative = inhibition, hits mostly inhibitors. AID 485364; active = well fitted inhibition curve with a large enough effect; inconclusive = small, poorly fitted or top-dose-only effect; inactive = no such curve, though single readings can be large or run the other way; note: nearly all actives have a fitted effect of over 60% in size
#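 TGR 20 nM + NADPH 100 uM (dispensed conc.), cpd preinc 15 min RT; start with NADPH (500 uM addition) then DTNB (15 mM addition). Kinetic TNB absorbance, 405 nm filter. Four-parameter Hill fit across titration.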
# FMDV inh: blocks foot and mouth disease virus. FMDV antiviral cell-based qHTS. Potency, µM (series often up to 57.9 µM), without a hit: at the highest dose activity change, negative = inhibition, hits mostly inhibitors. hit rate 1.2% among 410,000. AID 1159524; calls by dose curve; tested in HEK293T cells; note: read-out not given here; nearly all actives have a fitted effect of over 45% in size
# VACV mCherry inh: vaccinia inhibition (mCherry reporter) | AID 720579 | Vaccinia virus mCherry reporter infection, fluorescence | Potency, µM (titrated, usually from 36.5 µM), inactives show top-dose activity change, negative = inhibition, most hits filed as inhibitors | hit rate 0.63% among 310,000; calls by dose curve; tested in A549 cells; note: nearly all actives have a fitted effect of over 35% in size
# VACV Venus inh: vaccinia inhibition (Venus reporter) | Vaccinia virus Venus reporter expression, fluorescence | Potency, µM (titrated, usually from 36.5 µM), inactives show at the highest dose activity change, negative = inhibition, most hits filed as inhibitors | hit rate 0.46% among 330,000 | AID 720580; calls by dose curve; tested in A549 cells; note: nearly all actives have a fitted effect of over 30% in size
# Lassa entry inh: Lassa virus entry inhibition; hit rate 1.2% among 300,000; AID 540256; Lassa virus pseudotype entry inhibition, cell reporter; Potency, µM (top dose mostly 37.9 µM), inactives show at the top dose activity change, negative = inhibition, usual class: inhibitors; calls by dose curve; tested in HEK293 cells; note: nearly all actives have a fitted effect of over 50% in size
# * hit, by the source's call; i = inactive; ? = inconclusive; nt = no result given; [ ] = remark or other dose. % is set by controls: 0 for no effect and ±100 for the full control effect; potency is the fitted concentration of half-maximal effect.
SMILES,MARV entry inh,Sm TGR block,FMDV inh,VACV mCherry inh,VACV Venus inh,Lassa entry inh
CCOC(=O)CSC1=NC(=O)/C(=C\c2ccc(Cl)cc2)S1,1%,3.5µM*,18µM*,nt,nt,-12%
Cc1c(C(=O)N2CCCC(C)C2)sc2ncnc(NCCN3CCCCC3)c12 (configuration not stated),nt,nt,1%,-23%,-11%,nt
Cc1ccc(CN2CCNC(=O)C2CC(=O)N(C)C(C2CC2)C2CC2)o1 (configuration not stated),-12%[46.1 µM],25µM*,5%,-23%,-1%,3%[46.1 µM]
CCCCN(C)C(=O)c1oc2ccc(S(=O)(=O)N3CCCCCC3)cc2c1C,5%,-2%,35µM*,i,-20%,14%[14.3 µM]
CC(Oc1ccccc1)C(=O)Nc1ccc(C(=O)OCc2cc(=O)n3nc(C4CC4)sc3n2)cc1 (configuration not stated),nt,-2%,28µM*,?,-2%,?
O=C(NCc1ccco1)C1CC(c2ccccc2C(F)(F)F)=NO1 (configuration not stated),nt,20µM*,-7%,-20%,-25%,nt
C=C(/C=C/c1ccc(N(C)C)cc1)c1nc2ccccc2s1,nt,nt,nt,-24%,-27%,nt
COC(=O)C1(CO)NC(c2ccc(C)cc2)C2C(=O)N(c3ccccc3)C(=O)C21 (configuration not stated),nt,-15%,-5%,nt,nt,nt
Cc1sc2ncnc(N3CCC(C(=O)Nc4ccc(Br)cc4Br)CC3)c2c1C,11µM*,-1%,20µM*,-8%,-9%,?
O=C(NCc1ccco1)C1c2ccccc2Oc2ccccc21,?,40µM*,-3%,nt,6%,5%
CC(=O)N(CCC(c1ccccc1)c1ccco1)Cc1cccs1 (configuration not stated),-22%,11µM*,?,-7%,-30%,?
COc1cc(OC)c(NC(=O)c2cc(C(C)=O)n3ccccc23)cc1Cl,nt,13%,-18%,-20%,-14%,?
Cc1cccc(C)c1NC(=O)CSc1nnc(-c2ccco2)c(-c2ccco2)n1,?,1.8µM*,-18%,i,-10%,?
Cc1cccc(NC(=O)CSc2cn(CC(=O)N3CCOCC3)c3ccccc23)c1C,nt,4%,24%,-3%,-4%,16%[46.1 µM]
COc1cc(OC)c(NC(=O)C(C)n2c(=O)cc(-c3ccccc3)c3c(C)nn(C)c32)cc1Cl (configuration not stated),nt,-6%,-22%,-14%,-12%,-17%[46.1 µM]
Cc1cc(C)nc(NS(=O)(=O)c2ccc(NC(=S)NC(=O)c3ccco3)cc2)n1,-8%[46.1 µM],14µM*,102%,7%,1%,-3%
COc1cc2cc(CN(Cc3cccs3)C(=S)Nc3ccc(C)cc3)c(=O)[nH]c2cc1OC,?,-8%,0%,-4%,-29%,4.6µM*
COc1cc([C@@H]2C(C(C)=O)=C(O)C(=O)N2c2ccc(Br)cn2)ccc1O,-9%,nt,nt,nt,nt,nt
Brc1ccc(-c2csc(N3CCCCC3)n2)cc1,nt,2%,nt,nt,nt,nt
Cc1cccc2cc(CN(Cc3cccnc3)C(=S)NCCCN(C)C)c(=O)[nH]c12,2%[46.1 µM],7%,-16%,i,3%,14%
Cc1oc(=O)c(NC(=O)c2ccccc2)cc1C(=O)c1ccccc1,2%,22µM*,-22%,nt,nt,?
C[n+]1ccc(/C=C/c2ccccc2O)c2ccccc21,3%[46.1 µM],-13%,-14%,-12%,-13%,-3%
CC(C)Oc1cccc(C(=O)Nc2ccc(N3CCN(C)CC3)cc2)c1,nt,40µM*,56%,nt,nt,nt
O=S(=O)(c1ccc(Cl)c(NC(=S)Nc2cccc(O)c2)c1)N1CCOCC1,17%,11µM*,8%,i,-13%,-10%
Cc1ccc(C(=O)NCCc2nnc3n2CCN(C(=O)c2ccnc(Cl)c2)CC3)cc1,nt,nt,1%,0%,2%,nt
SMILES,MARV entry inh,Sm TGR block,FMDV inh,VACV mCherry inh,VACV Venus inh,Lassa entry inh
c1ccc(-c2cc(-c3nn4c(-c5ccco5)nnc4s3)c3ccccc3n2)cc1,?,20µM*,-9%,nt,nt,?
Cc1ccc(NC(=O)N2CCC(CN3CCCCC3)CC2)c(Cl)c1,nt,7%,-2%,-1%,1%,19%[46.1 µM]
Cc1ccc(/C=C/c2nc3ccccc3[nH]2)o1,?,3.5µM*,-49%,-11%,-3%,?
O=S(=O)(NCc1ccco1)c1ccc(Cl)cc1Cl,-18%[46.1 µM],45µM*,16%,-8%,4%,4%[46.1 µM]
CCN(CC)CCNC(=O)C12CC3CC(CC(C3)C1)C2,19%,-7%,-1%,-19%,-6%,-1%
Cc1ccc2nc(N(Cc3cccnc3)C(=O)CCS(=O)(=O)c3ccccc3)sc2c1,nt,?,-4%,i,-10%,11%[46.1 µM]
Cc1ccccc1NC(=S)NC(=O)c1cncc(Br)c1,?,13µM*,-11%,i,-11%,?
CCCCOc1ccc(N(CC(=O)NC(C)(C)CC)C(=O)CCC(=O)Nc2ccccn2)cc1,8.9µM*,0%,-7%,-9%,-27%,?
CCOc1cc(/C=C/C(=O)c2ccc3c(c2)OCCO3)ccc1OCC(=O)N(C)C,?,-9%,14µM*,10µM*,10µM*,nt
COc1ccc(NC(=O)c2cccc(N3C(=O)C4C5C=CC(C6CC56)C4C3=O)c2)cc1 (configuration not stated),?,0%,40µM*,-13%,-22%,-19%
Fc1ccc(NC(=S)N2CCCC2)cc1Cl,?,-8%,0%,-10%,-13%,-1%
CC(C)NS(=O)(=O)c1ccc(OCC(=O)N2CCN(c3cccc(Cl)c3)CC2)cc1,?,0%,?,-12%,-9%,?
Cc1cc(C)cc(OCC(=O)NCC(c2ccc(Cl)cc2)N2CCCCC2)c1 (configuration not stated),?,9%,?,i,-15%,?
COC(=O)c1cc(CNC(=O)c2ccc(N(C)C)cc2)cc(NC(=O)c2ccccc2Cl)c1,nt,nt,3%,-3%,0%,nt
CC(C)N1C(=O)/C(=C/C=C/c2ccco2)C(=O)N(Cc2ccco2)C1=O,4µM*,3.5µM*,18µM*,21%,78%,?
CCOC(=O)C1C(=O)C=C(c2ccc([N+](=O)[O-])cc2)CC1c1ccccc1 (configuration not stated),?,-5%,?,nt,nt,?
Cc1cccc(C(=O)OCC(=O)NC(=O)c2ccccc2)c1O,-11%,50µM*,-10%,-15%,-7%,-16%[46.1 µM]
COc1cc2[nH]c3c(N4CCN(c5ccccn5)CC4)ncnc3c2cc1OC,10µM*,-29%,18µM*,?,?,?
CCCNC(=O)Nc1cc(C(=O)NCc2cccc(OCC)c2)ccc1N1CCCC1,nt,-1%,-3%,-4%,-6%,4%[46.1 µM]

# Assay outcomes: PubChem, National Center for Advancing Translational Sciences (NCATS)
